According to PubChem BioAssay:
Where “and” joins values, the source holds several entries; their conditions need not be identical. Equal entries are not always repeated. Results filed as inconclusive are left out. Calls of active or inactive are those of the source.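 Rule for the calls, unless noted: active = response below a set limit, under 55% cells CD8-positive and vesicle-bound, and CD8 cells' 90th-percentile brightness under 279; inactive = the rest.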

Key:
[1] = rapamycin-like changes in RPL19A-GFP expression – cell-based, S. cerevisiae, multiplex flow cytometry, primary screen (AID 1862; in the data active = percent of DMSO control GFP below about 86%;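 note: lower values mimic rapamycin by blocking the RPL19A rise seen in DMSO cells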); settings: S. cerevisiae RPL19A-GFP strain, flow cytometry fluorescence, 3 h; at 10 µM; stronger effect = lower value
[2] = TOR pathway GLN3 branch reporter MEP2-GFP changes – S. cerevisiae, multiplex flow cytometry, primary screen (AID 1867;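 active = GFP response, as percent of the DMSO control, above the screen-wide mean plus 3 SD, about 139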;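 note: median GFP channel fluorescence of barcode-gated MEP2-GFP cells measured by flow cytometry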); settings: S. cerevisiae MEP2-GFP strain, 3 h, at 10 µM, stronger effect = higher value, 100% means same as DMSO wells
[3] = TOR pathway RTG branch CIT2 reporter changes – S. cerevisiae, GFP fusion, multiplex flow cytometry, primary screen (AID 1870;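 active = percent response above a set limit, the screen-wide mean plus 3 SD, cut at about 130% in these data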;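 note: barcoded CIT2-GFP strain pooled with four other GFP strains with rapamycin as positive control; median GFP fluorescence per well over plate mean of DMSO wells so 100% = DMSO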); settings: S. cerevisiae CIT2-GFP expression, 3 h, at 10 µM, stronger effect = higher value
[4] = TOR pathway LAP4-GFP level changes – S. cerevisiae, multiplex flow cytometry, primary screen (AID 1873;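 active = GFP signal, as percent of the solvent control, above the screen mean plus 3 SD, about 149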); settings: S. cerevisiae LAP4-GFP expression, 3 h, at 10 µM, stronger effect = higher value
[5] = yeast AGP1-GFP level changes, GLN3 branch – cell-based, multiplex flow cytometry, S. cerevisiae, primary screen (AID 1887;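 active = GFP signal above the screen-wide mean plus 3 SD, that is over about 124.5% of the solvent control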;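 note: AGP1-GFP fusion strain of S. cerevisiae within a five-strain barcoded multiplex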); settings: 3 h, at 10 µM, stronger effect = higher value
[6] = reduced mouse 2C T cell binding to pMHC/ICAM-1 vesicles – MLPCN validation set, flow cytometry, LFA-1/ICAM-1 modulator project, pilot screen (AID 2523); settings: 2C mouse CD8+ T cells, at 7 µM, stronger effect = lower value; double positive events: measured here: CD8+/vesicle+ event percentage;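 for vesicle binding response: mean PE anti-B7-1 fluorescence of CD8+ cells relative to row control; 100% = QL9-loaded vesicles with DMSO vehicle in the same plate row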
[7] = target: Integrin beta-1 (Homo sapiens) + Integrin alpha-4 (Homo sapiens) (UniProt P13612+P05556); experiment: alpha4beta1 integrin LIBS antibody binding reduction – U937 cells, HUTS-21 mAb, flow cytometry, validation set, VLA-4 allosteric modulator project, pilot screen (AID 2674;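 active = inhibition above 50%, about 3 SD of the validation set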;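 note: antibody binding induced by the VLA-4 ligand LDV present at three times its Kd; 0% = LDV ligand with antibody and no compound and 100% = antibody without LDV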); settings: HUTS-21 LIBS mAb binding, at 6.7 µM, stronger effect = higher value, binding induced by LDV ligand
Integrin beta-1 (Homo sapiens) + Integrin alpha-4 (Homo sapiens), sequence (P05556 whole entry, looked up): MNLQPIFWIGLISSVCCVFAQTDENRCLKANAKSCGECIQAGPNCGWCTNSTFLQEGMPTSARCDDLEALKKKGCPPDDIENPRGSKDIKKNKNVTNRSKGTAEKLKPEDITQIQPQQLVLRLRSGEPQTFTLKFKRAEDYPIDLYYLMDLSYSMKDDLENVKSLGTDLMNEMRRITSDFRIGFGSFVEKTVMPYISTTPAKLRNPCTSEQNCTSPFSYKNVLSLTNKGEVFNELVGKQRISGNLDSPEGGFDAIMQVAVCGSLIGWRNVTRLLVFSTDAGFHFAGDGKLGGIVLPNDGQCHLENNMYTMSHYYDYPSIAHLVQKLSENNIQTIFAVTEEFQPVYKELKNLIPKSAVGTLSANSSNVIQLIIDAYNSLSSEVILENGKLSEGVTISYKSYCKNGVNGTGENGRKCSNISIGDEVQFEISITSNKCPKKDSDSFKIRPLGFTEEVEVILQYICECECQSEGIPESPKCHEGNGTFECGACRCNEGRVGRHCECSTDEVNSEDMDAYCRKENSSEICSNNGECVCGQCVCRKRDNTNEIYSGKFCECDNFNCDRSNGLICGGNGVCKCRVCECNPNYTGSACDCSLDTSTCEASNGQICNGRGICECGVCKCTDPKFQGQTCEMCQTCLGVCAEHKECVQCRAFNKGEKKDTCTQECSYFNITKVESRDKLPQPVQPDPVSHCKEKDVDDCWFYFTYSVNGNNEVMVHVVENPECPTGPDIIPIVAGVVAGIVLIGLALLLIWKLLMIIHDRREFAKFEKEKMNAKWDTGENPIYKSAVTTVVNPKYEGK
Integrin beta-1 (Homo sapiens) + Integrin alpha-4 (Homo sapiens), sequence (P13612 whole entry, looked up): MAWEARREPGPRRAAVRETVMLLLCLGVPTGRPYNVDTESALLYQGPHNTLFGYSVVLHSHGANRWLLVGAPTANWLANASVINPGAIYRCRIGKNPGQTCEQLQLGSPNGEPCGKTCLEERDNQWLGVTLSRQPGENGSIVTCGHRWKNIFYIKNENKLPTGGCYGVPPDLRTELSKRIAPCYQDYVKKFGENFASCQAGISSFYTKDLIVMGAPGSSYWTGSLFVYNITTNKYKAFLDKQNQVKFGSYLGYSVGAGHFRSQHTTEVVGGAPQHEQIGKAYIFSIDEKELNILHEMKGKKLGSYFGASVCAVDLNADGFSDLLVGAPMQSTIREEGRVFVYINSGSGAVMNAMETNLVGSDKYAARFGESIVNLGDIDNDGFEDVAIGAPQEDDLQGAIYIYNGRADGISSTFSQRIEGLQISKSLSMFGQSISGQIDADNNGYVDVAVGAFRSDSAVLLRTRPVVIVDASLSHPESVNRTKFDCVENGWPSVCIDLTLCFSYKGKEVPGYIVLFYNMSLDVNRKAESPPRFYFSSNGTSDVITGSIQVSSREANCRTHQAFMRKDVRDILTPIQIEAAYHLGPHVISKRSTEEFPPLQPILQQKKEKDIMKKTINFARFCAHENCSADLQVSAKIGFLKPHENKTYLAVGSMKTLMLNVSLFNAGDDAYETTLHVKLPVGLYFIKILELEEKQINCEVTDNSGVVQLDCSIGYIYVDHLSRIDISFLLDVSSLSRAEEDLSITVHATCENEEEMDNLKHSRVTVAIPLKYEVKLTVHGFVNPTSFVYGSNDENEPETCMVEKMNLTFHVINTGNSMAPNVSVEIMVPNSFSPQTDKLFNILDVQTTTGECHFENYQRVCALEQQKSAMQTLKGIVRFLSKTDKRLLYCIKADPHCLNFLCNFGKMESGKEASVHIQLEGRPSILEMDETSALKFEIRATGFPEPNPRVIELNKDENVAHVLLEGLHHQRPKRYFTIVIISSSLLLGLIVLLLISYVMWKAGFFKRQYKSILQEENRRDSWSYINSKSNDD

[8] = calorie-restriction mimetic ROS inhibitors, yeast – validation compound set, pilot screen (AID 2706;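 active = superoxide response below 65% of plate, a cut near 3 SD across the whole screen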;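 note: yeast exposed to compound for one week at 30 degrees C before staining; 100% = mean of all compound wells on the same plate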); settings: S. cerevisiae aging, superoxide DHE fluorescence; at 10 µM; stronger effect = lower value
[9] = target: Beta-adrenergic receptor kinase 1 (Homo sapiens) (UniProt P25098); experiment: GRK2 binders displacing RNA aptamer, biochemical, validation, human GRK2, bead flow cytometry (AID 488806;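 active = aptamer binding inhibition above 30%, about 3 SD of noise from non-fluorescent compounds; inactive = inhibition at or below 30%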); settings: bead-bound GRK2, FAM-aptamer displacement, at 10 µM, stronger effect = higher value
Beta-adrenergic receptor kinase 1 (Homo sapiens), sequence (P25098 whole entry, looked up): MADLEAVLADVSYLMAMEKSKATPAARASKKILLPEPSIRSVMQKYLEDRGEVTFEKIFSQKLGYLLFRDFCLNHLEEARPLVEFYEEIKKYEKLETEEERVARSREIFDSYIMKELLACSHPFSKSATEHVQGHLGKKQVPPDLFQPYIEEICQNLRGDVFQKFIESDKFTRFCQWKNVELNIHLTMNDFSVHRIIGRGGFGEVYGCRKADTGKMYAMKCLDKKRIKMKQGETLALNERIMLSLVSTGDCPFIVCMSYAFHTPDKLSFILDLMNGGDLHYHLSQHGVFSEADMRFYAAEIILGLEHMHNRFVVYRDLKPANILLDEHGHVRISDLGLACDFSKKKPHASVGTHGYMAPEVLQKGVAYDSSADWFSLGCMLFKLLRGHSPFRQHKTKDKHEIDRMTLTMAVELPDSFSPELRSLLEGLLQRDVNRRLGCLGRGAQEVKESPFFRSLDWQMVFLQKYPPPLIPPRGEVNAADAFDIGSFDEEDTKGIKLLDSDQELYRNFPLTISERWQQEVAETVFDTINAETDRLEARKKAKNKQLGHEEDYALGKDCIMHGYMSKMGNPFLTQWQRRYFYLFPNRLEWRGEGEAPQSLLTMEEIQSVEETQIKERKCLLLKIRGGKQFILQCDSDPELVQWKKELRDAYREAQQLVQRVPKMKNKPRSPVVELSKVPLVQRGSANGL

[10] = target: Beta-2 adrenergic receptor (Homo sapiens) (UniProt P07550); experiment: agonist-induced loss of surface beta2AR – cell-based, FAP fluorogen, flow cytometry, validation set, pilot screen (AID 504459;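 active = percent response above 42, roughly 3 SD of non-fluorescent test compounds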;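 note: agonist-driven loss of surface beta2AR via internalization measured by FAP dye flow cytometry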); settings: Am2.2-beta2AR cells, at 10 µM, stronger effect = higher value
Beta-2 adrenergic receptor (Homo sapiens), sequence (P07550 whole entry, looked up): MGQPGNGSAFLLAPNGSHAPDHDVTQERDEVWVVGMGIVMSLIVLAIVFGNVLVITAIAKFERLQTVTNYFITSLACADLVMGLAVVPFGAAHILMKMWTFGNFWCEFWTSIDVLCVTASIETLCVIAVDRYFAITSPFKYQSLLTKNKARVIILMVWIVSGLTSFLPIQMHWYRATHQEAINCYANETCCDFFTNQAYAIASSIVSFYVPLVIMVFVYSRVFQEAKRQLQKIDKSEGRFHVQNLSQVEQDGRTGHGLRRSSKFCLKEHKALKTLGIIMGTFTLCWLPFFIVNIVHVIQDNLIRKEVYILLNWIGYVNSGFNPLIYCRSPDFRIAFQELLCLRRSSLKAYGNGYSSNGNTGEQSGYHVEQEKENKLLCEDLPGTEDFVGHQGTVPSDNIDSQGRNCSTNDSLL

[11] = target: AP-2 complex subunit beta (Homo sapiens) (UniProt P63010); experiment: beta-arrestin/AP2 interaction blockers – biochemical, validation set, GST-AP2 beads, flow cytometry, pilot screen (AID 504541;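 active = inhibition above 54%, about 3 SD of non-fluorescent compounds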;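 note: AP2 carries R879A mutation and is captured from E. coli lysate; bead-bound FITC arrestin peptide fluorescence measuring arrestin peptide binding to AP2; 0% = DMSO wells and 100% = excess unlabeled arrestin peptide control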); settings: FITC arrestin peptide, at 10 µM, stronger effect = higher value, AP2 beta2 appendage fragment, R879A mutant
AP-2 complex subunit beta (Homo sapiens), sequence (P63010 whole entry, looked up, the tested form may be a part, one chain of several): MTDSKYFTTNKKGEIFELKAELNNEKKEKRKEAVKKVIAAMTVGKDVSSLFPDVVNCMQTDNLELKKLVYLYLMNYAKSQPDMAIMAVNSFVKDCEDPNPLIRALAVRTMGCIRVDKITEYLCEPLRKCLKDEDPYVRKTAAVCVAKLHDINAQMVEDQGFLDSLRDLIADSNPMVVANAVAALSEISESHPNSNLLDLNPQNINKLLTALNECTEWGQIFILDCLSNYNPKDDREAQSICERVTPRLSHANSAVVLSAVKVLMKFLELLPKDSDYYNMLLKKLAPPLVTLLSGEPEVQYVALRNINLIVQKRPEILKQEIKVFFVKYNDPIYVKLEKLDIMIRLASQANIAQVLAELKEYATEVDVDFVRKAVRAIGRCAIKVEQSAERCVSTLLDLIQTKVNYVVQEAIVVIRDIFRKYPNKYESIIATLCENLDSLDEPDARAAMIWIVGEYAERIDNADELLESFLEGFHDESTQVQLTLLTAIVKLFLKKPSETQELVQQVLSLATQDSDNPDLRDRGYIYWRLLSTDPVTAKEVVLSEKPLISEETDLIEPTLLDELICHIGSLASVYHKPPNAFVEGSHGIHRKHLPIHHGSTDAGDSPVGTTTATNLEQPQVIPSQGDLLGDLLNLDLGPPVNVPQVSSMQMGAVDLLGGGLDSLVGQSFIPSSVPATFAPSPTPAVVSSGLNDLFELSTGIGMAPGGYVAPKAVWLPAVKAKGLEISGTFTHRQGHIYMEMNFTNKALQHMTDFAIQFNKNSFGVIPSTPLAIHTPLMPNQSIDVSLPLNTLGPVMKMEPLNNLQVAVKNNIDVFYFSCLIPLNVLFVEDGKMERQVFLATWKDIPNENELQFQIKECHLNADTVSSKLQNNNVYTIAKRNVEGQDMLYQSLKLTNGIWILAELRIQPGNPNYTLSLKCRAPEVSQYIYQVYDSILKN

[12] = cytosolic pH regulators acting via V-ATPase – S. cerevisiae, pHLuorin, HTS validation (AID 504600; in the data active = response above about 15%;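 note: plate controls were DMSO for no effect and reference compound for full effect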); settings: V-ATPase proton transport, at 10 µM, stronger effect = higher value
[13] = system: anti-desmoglein-3 scFv antibody binding to human DSG3; experiment: blockers of pathogenic pemphigus antibody–desmoglein-3 binding – biochemical, validation compound set, bead-based, flow cytometry, pilot screen (AID 588368;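 active = binding below the plate cutoff, the plate median minus 3 SD, with a reading above zero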;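 note: signal is the median channel fluorescence of bead-bound GFP antibody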); settings: Protein G beads, DSG3-Fc, scFv-GFP binding, at 10 µM, stronger effect = lower value
[14] = Nile Red efflux blockade in pump-expressing yeast – validation compound set, multiplex, phenotypic, pilot screen (AID 588506;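 active = efflux inhibition above 0.42, the validation set average plus 4 SD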;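 note: Nile Red retained in cells so higher fluorescence means more efflux inhibition; 0 = negative control wells and 1 = enniatin B 25 µM full block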); settings: S. cerevisiae pump-expressing triplex, Nile Red efflux flow cytometry; at 10 µM; stronger effect = higher value; the pumps come from Candida albicans
[15] = target: ATP-binding cassette sub-family B member 6 (Homo sapiens) (UniProt Q9NP58); experiment: blockers of ABCB6-driven porphyrin uptake – K562-ABCB6 cells, flow cytometry, validation set, pilot screen (AID 588550;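 active = inhibition above the screen-wide mean plus 3 SD, about 51%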;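 note: 0% = DMSO wells and 100% = benzethonium chloride 70 µM positive control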); settings: K562-ABCB6 porphyrin accumulation, 1 h, at 10 µM, stronger effect = higher value
ATP-binding cassette sub-family B member 6 (Homo sapiens), sequence (Q9NP58 whole entry, looked up): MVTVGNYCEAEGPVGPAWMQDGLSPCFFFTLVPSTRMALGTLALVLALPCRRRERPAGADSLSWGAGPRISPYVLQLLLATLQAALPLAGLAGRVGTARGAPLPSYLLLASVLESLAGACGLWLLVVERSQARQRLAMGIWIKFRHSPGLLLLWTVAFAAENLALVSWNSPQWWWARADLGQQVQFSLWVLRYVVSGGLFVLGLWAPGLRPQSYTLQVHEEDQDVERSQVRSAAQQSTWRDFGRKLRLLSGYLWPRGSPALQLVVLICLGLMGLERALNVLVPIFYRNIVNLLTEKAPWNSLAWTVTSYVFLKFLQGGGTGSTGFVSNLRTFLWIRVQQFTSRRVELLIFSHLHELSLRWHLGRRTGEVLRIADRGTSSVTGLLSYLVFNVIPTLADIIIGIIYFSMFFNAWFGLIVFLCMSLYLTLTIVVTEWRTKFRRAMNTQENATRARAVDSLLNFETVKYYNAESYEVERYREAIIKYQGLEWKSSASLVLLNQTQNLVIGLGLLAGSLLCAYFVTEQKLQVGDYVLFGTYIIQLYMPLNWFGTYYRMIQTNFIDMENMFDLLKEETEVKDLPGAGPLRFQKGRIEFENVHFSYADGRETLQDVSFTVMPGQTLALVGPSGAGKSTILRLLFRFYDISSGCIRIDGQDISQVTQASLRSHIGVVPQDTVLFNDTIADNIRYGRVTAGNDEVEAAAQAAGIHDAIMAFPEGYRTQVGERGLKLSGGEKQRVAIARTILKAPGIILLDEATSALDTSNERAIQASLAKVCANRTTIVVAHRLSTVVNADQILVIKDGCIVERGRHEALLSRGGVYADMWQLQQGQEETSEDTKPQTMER

[16] = AML differentiation inducers, ER-HoxA9 marrow cells – cell-based, GFP/MAC1 double positive, flow cytometry, validation set, primary screen (AID 588685;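 active = differentiation response of at least 50%, scaled between solvent and reference control, from cells with both markers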;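 note: compound exposure lasts four days before antibody staining and flow analysis; 0% = DMSO wells and 100% = 5 µM fulvestrant positive control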); settings: stronger effect = higher value, normalized: vehicle 0, fulvestrant 100

| SMILES | percent of DMSO control GFP [1] | GFP response vs DMSO [2] | percent response of DMSO control [3] | GFP response vs DMSO [4] | GFP response, % of DMSO [5] | double positive events [6] | vesicle binding response [6] | inhibition [7] | superoxide response (% of plate) [8] | aptamer binding inhibition [9] | response [10] | inhibition [11] | response [12] | binding (% of control) [13] | efflux inhibition (fraction of control) [14] | inhibition [15] | differentiation response [16] |
| --- | --- | --- | --- | --- | --- | --- | --- | --- | --- | --- | --- | --- | --- | --- | --- | --- | --- |
| c1ccc(SSc2ccccc2)cc1 | 105% (inactive) | 108% (inactive) | 118% (inactive) | 96.6% (inactive) | 103% (inactive) | 62.9% | 301% (inactive) | -0.45% (inactive) | 93.6% (inactive) | 2% (inactive) | 1.12% (inactive) | -24.5% (inactive) | 3.24% (inactive) | 93.5% (inactive) | -0.04 (inactive) | -6% (inactive) | -2.69% (inactive) |
| CC(C)Cc1ccc(C(C)C(=O)O)cc1 (stereo not drawn) | 105% (inactive) | 104% (inactive) | 95.7% (inactive) | 142% (inactive) | 111% (inactive) | 59.8% | 141% (inactive) | 4.84% (inactive) | 144% (inactive) | 0% (inactive) | -11.9% (inactive) | -1.77% (inactive) | 0.95% (inactive) | 107% (inactive) | -0.17 (inactive) | 5% (inactive) | -1.05% (inactive) |
| CC(C)(C)C(=O)NCCCNc1ccc([N+](=O)[O-])cc1 | 103% (inactive) | 123% (inactive) | 93.9% (inactive) | 95.2% (inactive) | 104% (inactive) | 67.3% | 295% (inactive) | 5.49% (inactive) | 86% (inactive) | -1% (inactive) | -6.07% (inactive) | 22% (inactive) | 1.78% (inactive) | 110% (inactive) | -0.06 (inactive) | 15% (inactive) | 12.3% (inactive) |
| Cc1ccc(N(CC2=NCCN2)c2cccc(O)c2)cc1 | 107% (inactive) and 88.9% (inactive) and 106% (inactive) | 107% (inactive) and 126% (inactive) and 96.9% (inactive) | 112% (inactive) and 107% (inactive) and 114% (inactive) | 105% (inactive) and 80.3% (inactive) and 113% (inactive) | 105% (inactive) and 95.6% (inactive) and 106% (inactive) | 48.5% and 66.6% and 52.4% | 164% (inactive) and 159% (inactive) and 183% (inactive) | -12.4% (inactive) and 6.46% (inactive) and 1.62% (inactive) | 94.9% (inactive) and 91.2% (inactive) and 102% (inactive) | -2% (inactive) and 0% (inactive) and -7% (inactive) | -2.19% (inactive) | -1.88% (inactive) and 0.96% (inactive) and -11.2% (inactive) | 1.2% (inactive) and -3.77% (inactive) and 0.74% (inactive) | 98.2% (inactive) and 102% (inactive) and 97.7% (inactive) | -0.05 (inactive) and 0.23 (inactive) and -0.24 (inactive) | 9% (inactive) and 4% (inactive) and 7% (inactive) | -34.1% (inactive) and 3.28% (inactive) and -18% (inactive) |
| CC(CN1c2ccccc2Sc2ccccc21)N(C)C (stereo not drawn) | 92.4% (inactive) | 117% (inactive) | 111% (inactive) | 78.1% (inactive) | 94.9% (inactive) | 74.2% | 363% (inactive) | -2.27% (inactive) | 84.2% (inactive) | -3% (inactive) | -2.04% (inactive) | 1.26% (inactive) | -2.78% (inactive) | 97.2% (inactive) | -0.53 (inactive) | 10% (inactive) | -1.64% (inactive) |
| Cc1ccc(S(=O)(=O)N[C@@H](C)C(=O)N2CCC(C(=O)N3CCC[C@H]3C(=O)O)CC2)cc1 | 95% (inactive) | 129% (inactive) | 103% (inactive) | 79.2% (inactive) | 88.4% (inactive) | 71% | 174% (inactive) | 3.55% (inactive) | 92.7% (inactive) | 9% (inactive) | -2.38% (inactive) | -9.12% (inactive) | -1.19% (inactive) | 100% (inactive) | -0.2 (inactive) | 8% (inactive) | 0% (inactive) |
| O=C(CC(NC(=O)OCc1ccccc1)C(=O)O)OCc1ccccc1 (stereo not drawn) | 106% (inactive) | 99.3% (inactive) | 107% (inactive) | 98% (inactive) | 99.5% (inactive) | 63.2% | 160% (inactive) | 18.2% (inactive) | 94.6% (inactive) | 4% (inactive) | -5.78% (inactive) | -5.06% (inactive) | -3.27% (inactive) | 97.1% (inactive) | -0.07 (inactive) | 22% (inactive) | -2.69% (inactive) |
| CN(C)C(=O)Oc1ccc[n+](C)c1 | 102% (inactive) | 106% (inactive) | 94.2% (inactive) | 94.7% (inactive) | 95.9% (inactive) | 62.3% | 1200% (inactive) | 0.58% (inactive) | 104% (inactive) | 4% (inactive) | 0.34% (inactive) | 16.8% (inactive) | -1.45% (inactive) | 103% (inactive) | -0.1 (inactive) | 13% (inactive) | -1.71% (inactive) |
| CCCCCC(=O)O[C@]1(C(C)=O)CC[C@H]2[C@@H]3CCC4=CC(=O)CC[C@]4(C)[C@H]3CC[C@@]21C | 98.9% (inactive) | 95.6% (inactive) | 94.5% (inactive) | 108% (inactive) | 98.1% (inactive) | 60% | 153% (inactive) | -17.2% (inactive) | 105% (inactive) | 0% (inactive) | 6.12% (inactive) | 18.3% (inactive) | -0.4% (inactive) | 105% (inactive) | -0.155 (inactive) | 2% (inactive) | -0.18% (inactive) |
